PubChem BioAssay (Tox21)
Several values for one entry are separate records, joined by “and”; a condition that tells them apart may be missing. Identical values can stand only once. Results filed as inconclusive are left out. A call without a number means that no potency is given here. Some structures have more than one record in an assay (separate samples or runs), and their calls can disagree. Activity calls are given as the source filed them. Unless noted, calls follow the shape of the dose curve; as a rule, active = well fitted curve in the direction sought with a large enough effect in the repeat runs; inconclusive = weak or mixed curves; inactive = no such curve, though single readings can be large; an effect the other way counts as inactive or inconclusive.

Key:
[1] = A CellTox Green Cytotoxicity Assay to monitor cytotoxicity in HepG2 cells - 8 hour (AID 1224890); also: nearly all actives have a fitted effect of over 45% in size; also: potency is read from the fitted curve at half-maximal effect
How it was run: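 Cells and non-lytic dye reagent are dispensed together (600 HepG2 cells/well) and incubated 5 h before DMSO compound transfer. Kinetic fluorescence is then recorded in the same wells during 40 h at 37 C.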

[2] = qHTS assay to identify small molecule antagonists of the estrogen receptor alpha (ER-alpha) signaling pathway using the BG1 cell line in the presence of 0.1 nM 17-beta-estradiol - cell viability counter screen (AID 1259241); also: nearly all actives have a fitted effect of over 40% in size; also: potency is read from the fitted curve at half-maximal effect
How it was run: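 Viability in VM7Luc4E2 cells after 22 hr compound exposure under 0.1 nM 17beta-estradiol stimulation, by CellTiter-Fluor.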

[3] = qHTS assay to identify small molecule antagonists of the androgen receptor (AR) signaling pathway using the MDA cell line in the presence of 0.5 nM R1881 - cell viability counter screen (AID 1259242); also: nearly all actives have a fitted effect of over 45% in size; also: potency is read from the fitted curve at half-maximal effect
How it was run: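 Steps: plate MDA-kb2 cells, rest 5 hr at 37C without CO2; pin in compounds in DMSO; add R1881 to 0.5 nM final; incubate 16 hr; add CellTiter-Fluor, 30 min; read fluorescence.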

[4] = qHTS assay to identify small molecule phospholipidosis (PLD) inducers (AID 1259344; active = well fitted curve in the direction sought with a large enough effect; an effect the other way counts as inactive or inconclusive)
How it was run: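 Read-out is LipidTOX Red fluorescence (ex 595/em 615) imaged in HepG2 cells after 24 h compound exposure at 37 C, with Hoechst nuclear counterstain (ex 352/em 461) allowing per-cell normalisation.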

[5] = qHTS assay to identify small molecule HDAC inhibitors (AID 1259364);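 also: wild-type HCT-116 cells with endogenous class I/II HDAC activity; top concentration of the series differs between compounds; nearly all actives have a fitted effect of over 45% in size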
How it was run: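 Cells (HCT-116, wild type) are seeded at 1,500 per well, incubated overnight, treated with compound in DMSO for 2 hr, then developed with HDAC-Glo I/II reagent for 30 min at room temperature.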

[6] = qHTS assay to identify small molecule HDAC inhibitors - cell viability counter screen (AID 1259365); also: series mostly up to about 92 µM; nearly all actives have a fitted effect of over 50% in size
How it was run: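 Cytotoxicity was gauged in wild-type HCT-116 cells after a brief 2hr treatment with DMSO-dissolved compounds at 37C and 5% CO2, using CellTiter-Glo luminescence developed for 30min at room temperature.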

[7] = qHTS assay to identify small molecule agonists of the sonic hedgehog signaling (Shh) pathway - cell viability counter screen (AID 1259366); also: nearly all actives have a fitted effect of over 50% in size; also: potency is read from the fitted curve at half-maximal effect
How it was run: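 Stable Gli1-Luc NIH/3T3 clone, 2,000 cells/well. Compound exposure 24hr at 37C. Read-out: CellTiter-Fluor fluorescence.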

[8] = qHTS assay to identify small molecule antagonists of the sonic hedgehog signaling (Shh) pathway - cell viability counter screen (AID 1259367); also: nearly all actives have a fitted effect of over 55% in size; also: potency is read from the fitted curve at half-maximal effect
How it was run: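 Fluorescence read-out (CellTiter-Fluor, 1 hr at 37C) taken after 23 hr compound treatment of 3T3 Gli1-Luc cells stimulated with conditioned medium. Cells were seeded at 2,000 per well and pre-incubated 4 hr.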

[9] = qHTS assay to identify small molecule agonists of the sonic hedgehog signaling (Shh) pathway (AID 1259368; calls by dose curve;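 also: NIH/3T3-derived 3T3Gli1-Luc cells carrying a stable Gli1-driven firefly luciferase reporter; series mostly up to about 92 µM; nearly all actives have a fitted effect of over 15% in size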)
How it was run: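 Cells of a mouse NIH/3T3 clone stably expressing luciferase under the Gli1 transcriptional response element are exposed to test chemicals for 24 hr at 37 C. Pathway activation is detected as a rise in luminescence.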

[10] = qHTS assay to identify small molecule antagonists of the sonic hedgehog signaling (Shh) pathway (AID 1259369; calls by dose curve; also: nearly all actives have a fitted effect of over 45% in size; also: potency is read from the fitted curve at half-maximal effect)
How it was run: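 Cells are plated and held 4hr at 37 C, compounds (DMSO) are pinned in, conditioned medium is added to stimulate the pathway, and after 24hr luciferase reagent is added for 30min before luminescence is read.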

[11] = molecular target: Estrogen receptor beta (Homo sapiens) (UniProt Q92731); assay: qHTS assay to identify small molecule agonists of the estrogen receptor beta (ER-beta) signaling pathway (AID 1259377; active = well fitted activation curve with a large enough effect in the signal ratio in the repeat runs, not every such curve was filed as active; the % refers to the signal ratio)
How it was run: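 Measured by fluorescence intensity from a B/G FRET beta-lactamase substrate (2 h, room temperature) in ER-beta-UAS-bla HEK293T cells treated with DMSO-dissolved compounds for 16 hr at 37C and 5% CO2.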

[12] = molecular target: Estrogen receptor beta (Homo sapiens) (UniProt Q92731); assay: qHTS assay to identify small molecule antagonists of the estrogen receptor beta (ER-beta) signaling pathway (AID 1259378; active = well fitted inhibition curve with a large enough effect in the signal ratio in the repeat runs, not every such curve was filed as active; the % refers to the signal ratio)
How it was run: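 ER-beta-UAS-bla HEK293T cells in 2% charcoal-stripped FBS medium treated with compound plus 1nM final 17-beta-estradiol for 16 hr at 37C. Beta-lactamase reporter read by FRET substrate fluorescence after 2 hours at room temperature.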

[13] = qHTS assay to identify small molecule agonists of the androgen receptor (AR) signaling pathway in the presence of an antagonist - cell viability counter screen (AID 1259379); also: nearly all actives have a fitted effect of over 25% in size; also: potency is read from the fitted curve at half-maximal effect
How it was run: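 Cytotoxicity is assessed by CellTiter-Fluor in MDA-kb2 cells carrying an MMTV-driven luciferase reporter. Cells receive 3.0uM nilutamide plus compounds at 15 concentrations and incubate 16 hr at 37C without CO2 before fluorescence reading.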

[14] = qHTS assay to identify small molecule agonists of the estrogen receptor beta (ER-beta) signaling pathway - cell viability counter screen (AID 1259380); also: nearly all actives have a fitted effect of over 30% in size; also: potency is read from the fitted curve at half-maximal effect
How it was run: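 Cytotoxicity is measured in parallel with the reporter screen: after 16 hr compound exposure at 37C and a 2 hr LiveBLAzer step, CellTiter-Glo is added to the same ER-beta-UAS-bla HEK293T wells and luminescence read after 30 min.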

[15] = qHTS assay to identify small molecule agonists or antagonists of the thyroid stimulating hormone receptor (TSHR) signaling pathway - wild type cell line counter screen (AID 1259384; calls by dose curve)
How it was run: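 Wild-type Hek293 cells, 800/well, 18 h at 37C, then compound with Ro20-1724 for 30 min RT. cAMP by HTRF (cAMP-d2/anti-cAMP cryptate), 1 h RT, fluorescence read. 15 concentrations, triplicates.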

[16] = molecular target: Estrogen receptor (Homo sapiens) (UniProt P03372); assay: qHTS assay to identify small molecule antagonists of the estrogen receptor alpha (ER-alpha) signaling pathway using the BG1 cell line in the presence of 0.1 nM 17-beta-estradiol (AID 1259244); also: nearly all actives have a fitted effect of over 50% in size
How it was run: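 Antagonist mode: compounds in DMSO are pinned onto VM7Luc4E2 reporter cells, 0.1 nM final 17beta-estradiol is added, and after 22 h at 37C luciferase luminescence is measured with ONE-Glo.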

[17] = molecular target: Estrogen receptor (Homo sapiens) (UniProt P03372); assay: qHTS assay to identify small molecule agonists of the estrogen receptor alpha (ER-alpha) signaling pathway in the presence of an antagonist (AID 1259383; calls by dose curve; also: top concentration of the series differs between compounds; nearly all actives have a fitted effect of over 15% in size)
How it was run: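 Agonist-mode confirmation in the presence of the ER antagonist ICI-182,780 at 10.0nM final. Breast-derived VM7Luc4E2 reporter cells were exposed to compounds for 22hr, and ERE-driven luciferase was quantified by luminescence.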

[18] = molecular target: Androgen receptor (Homo sapiens) (UniProt P10275); assay: qHTS assay to identify small molecule antagonists of the androgen receptor (AR) signaling pathway using the MDA cell line in the presence of 0.5 nM R1881 (AID 1259243); also: nearly all actives have a fitted effect of over 50% in size; also: potency is read from the fitted curve at half-maximal effect
How it was run: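 Stably transfected MDA-kb2 cells express luciferase from an MMTV promoter bearing both AR and GR response elements. Compounds plus 0.5 nM R1881 (final) were incubated 16 hr at 37C without CO2, then luminescence measured.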

[19] = molecular target: Androgen receptor (Homo sapiens) (UniProt P10275); assay: qHTS assay to identify small molecule agonists of the androgen receptor (AR) signaling pathway in the presence of an antagonist (AID 1259381; calls by dose curve; also: nearly all actives have a fitted effect of over 15% in size)
How it was run: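 Agonist-mode confirmation screen: human MDA-kb2 cells stably expressing luciferase under an MMTV promoter bearing AR and GR response elements, co-treated with 3.0uM nilutamide (final). Luminescence measured after 16hr compound incubation.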

[20] = qHTS assay to identify small molecule antagonists of the estrogen receptor beta (ER-beta) signaling pathway - cell viability counter screen (AID 1259382); also: nearly all actives have a fitted effect of over 55% in size; also: potency is read from the fitted curve at half-maximal effect
How it was run: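 Cytotoxicity counter screen multiplexed with the beta-lactamase antagonist assay: GripTite HEK293T ER-beta-bla cells were treated 16 hr with test chemicals in the presence of 1nM 17-beta-estradiol, and viability was measured by CellTiter-Glo.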

Estrogen receptor (Homo sapiens), sequence (P03372 whole entry, looked up): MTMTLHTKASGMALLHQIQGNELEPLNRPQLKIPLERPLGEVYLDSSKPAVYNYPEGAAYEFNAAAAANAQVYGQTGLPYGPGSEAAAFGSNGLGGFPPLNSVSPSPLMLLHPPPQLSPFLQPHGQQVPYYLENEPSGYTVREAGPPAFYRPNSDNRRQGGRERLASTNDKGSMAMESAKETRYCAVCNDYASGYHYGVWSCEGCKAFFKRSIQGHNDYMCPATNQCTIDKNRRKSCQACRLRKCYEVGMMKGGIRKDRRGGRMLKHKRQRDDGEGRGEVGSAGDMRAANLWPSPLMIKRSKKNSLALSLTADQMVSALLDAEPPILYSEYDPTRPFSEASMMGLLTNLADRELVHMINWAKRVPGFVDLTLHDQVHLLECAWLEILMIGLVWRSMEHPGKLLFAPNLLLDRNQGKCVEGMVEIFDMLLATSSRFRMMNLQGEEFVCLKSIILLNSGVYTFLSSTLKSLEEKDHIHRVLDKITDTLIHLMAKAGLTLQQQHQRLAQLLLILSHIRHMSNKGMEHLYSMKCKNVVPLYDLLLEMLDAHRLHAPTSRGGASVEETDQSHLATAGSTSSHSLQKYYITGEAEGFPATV
Estrogen receptor beta (Homo sapiens), sequence (Q92731 whole entry, looked up): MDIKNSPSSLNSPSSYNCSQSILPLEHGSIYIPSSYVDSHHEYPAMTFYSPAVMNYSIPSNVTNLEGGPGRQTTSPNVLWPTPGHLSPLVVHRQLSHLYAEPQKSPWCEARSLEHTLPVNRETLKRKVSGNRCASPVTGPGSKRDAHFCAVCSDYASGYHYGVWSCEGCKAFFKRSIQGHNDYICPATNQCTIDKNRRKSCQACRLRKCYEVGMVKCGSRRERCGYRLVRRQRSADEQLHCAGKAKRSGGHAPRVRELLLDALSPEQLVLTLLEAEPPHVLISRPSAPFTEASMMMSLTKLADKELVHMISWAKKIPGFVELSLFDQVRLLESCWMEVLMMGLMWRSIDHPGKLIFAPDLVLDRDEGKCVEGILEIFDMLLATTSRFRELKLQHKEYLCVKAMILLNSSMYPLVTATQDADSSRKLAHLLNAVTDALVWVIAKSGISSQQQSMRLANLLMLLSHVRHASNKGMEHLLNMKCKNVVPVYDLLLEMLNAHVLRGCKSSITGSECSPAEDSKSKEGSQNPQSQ
Androgen receptor (Homo sapiens), sequence (P10275 whole entry, looked up): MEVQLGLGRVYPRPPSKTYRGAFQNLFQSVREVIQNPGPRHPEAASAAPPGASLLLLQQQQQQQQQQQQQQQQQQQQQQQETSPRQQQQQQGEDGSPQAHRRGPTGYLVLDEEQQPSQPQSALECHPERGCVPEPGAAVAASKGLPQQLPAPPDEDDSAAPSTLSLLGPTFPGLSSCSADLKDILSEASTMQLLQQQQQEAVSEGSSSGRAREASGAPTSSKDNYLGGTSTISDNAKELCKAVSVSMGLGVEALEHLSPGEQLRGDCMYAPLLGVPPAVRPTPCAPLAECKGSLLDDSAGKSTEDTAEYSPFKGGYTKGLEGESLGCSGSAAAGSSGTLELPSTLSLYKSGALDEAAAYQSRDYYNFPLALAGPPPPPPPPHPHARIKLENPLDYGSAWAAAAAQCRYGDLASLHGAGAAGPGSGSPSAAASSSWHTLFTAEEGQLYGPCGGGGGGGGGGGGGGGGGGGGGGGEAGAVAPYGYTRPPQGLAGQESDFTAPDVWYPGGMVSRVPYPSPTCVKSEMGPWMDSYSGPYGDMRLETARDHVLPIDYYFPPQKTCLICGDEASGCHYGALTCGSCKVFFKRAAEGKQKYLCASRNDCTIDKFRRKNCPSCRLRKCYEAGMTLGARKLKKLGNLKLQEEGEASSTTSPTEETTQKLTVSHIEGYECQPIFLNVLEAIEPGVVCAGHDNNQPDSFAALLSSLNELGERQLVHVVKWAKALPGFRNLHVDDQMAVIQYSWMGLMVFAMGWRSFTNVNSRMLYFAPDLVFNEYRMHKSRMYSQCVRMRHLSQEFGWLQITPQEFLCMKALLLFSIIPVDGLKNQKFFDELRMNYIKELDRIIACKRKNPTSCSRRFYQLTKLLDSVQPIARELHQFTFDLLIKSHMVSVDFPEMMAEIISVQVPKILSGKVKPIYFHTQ

Row | Structure (SMILES) | Potency [1] | Potency [2] | Potency [3] | Potency [4] | Potency [5] | outcome [6] | Potency [7] | Potency [8] | outcome [9] | Potency [10] | outcome [11] | Potency [12] | Potency [13] | Potency [14] | Potency [15] | Potency [16] | Potency [17] | Potency [18] | outcome [19] | Potency [20]
1 | O=c1cc[nH]c(=O)[nH]1 | inactive | inactive | inactive | inactive | inactive | inactive | inactive | inactive | inactive | inactive | inactive | inactive | inactive | inactive | inactive | – | – | – | – | –
2 | CC(=O)CCC(C)C | inactive and 43.6 µM (active) | inactive | inactive | – | inactive | inactive | inactive | inactive | inactive | inactive | – | – | inactive | inactive | – | inactive | inactive | – | – | –
3 | NCCNc1cccc2ccccc12 | inactive | inactive | inactive | – | inactive | inactive | 61.1 µM (active) and inactive | inactive | inactive | 61.1 µM (active) and 37.6 µM (active) and inactive | – | – | 54.4 µM (active) and 59.6 µM (active) and inactive | 54.4 µM (active) and 59.6 µM (active) | – | – | – | 68.5 µM (active) and inactive | inactive | 24.3 µM (active) and 59.6 µM (active) and inactive
4 | NC(=O)N1c2ccccc2C=Cc2ccccc21 | inactive | inactive | inactive | inactive | inactive | inactive | inactive | inactive | inactive | inactive | inactive | inactive | inactive | inactive | – | inactive | inactive | – | – | inactive
5 | CO[C@H]1C=CO[C@@]2(C)Oc3c(C)c(O)c4c(O)c(c(/C=N/N5CCN(C)CC5)c(O)c4c3C2=O)NC(=O)/C(C)=C\C=C[C@H](C)[C@H](O)[C@@H](C)[C@@H](O)[C@@H](C)[C@H](OC(C)=O)[C@@H]1C | inactive | 27.4 µM (active) and 19.6 µM (active) and 13.3 µM (active) | 30.8 µM (active) | inactive | inactive | inactive | 24.5 µM (active) and 15.5 µM (active) and 13.3 µM (active) | 24.5 µM (active) and 17.4 µM (active) and 11.9 µM (active) | inactive | 27.4 µM (active) and inactive | inactive | inactive | 24.5 µM (active) and 27.6 µM (active) and 15 µM (active) | inactive | inactive | – | – | – | – | inactive
6 | Cc1cccc(C)c1O | inactive | inactive | inactive | – | inactive | inactive | inactive | inactive | inactive | inactive | inactive | inactive | inactive | inactive | – | inactive | inactive | inactive | inactive | inactive
7 | C=C(C)C(N)=O | inactive | inactive | inactive | – | inactive | inactive | inactive | inactive | inactive | inactive | – | – | inactive | inactive | inactive | inactive | inactive | – | – | inactive
8 | CCCCCCCCCCCCCC(=O)OC(C)C | inactive | inactive | – | inactive | inactive | inactive | inactive | inactive | inactive | inactive | inactive | inactive | inactive | inactive | – | inactive | inactive | inactive | inactive | –
9 | NC(=O)OCC(COC(N)=O)c1ccccc1 | inactive | inactive | inactive | inactive | inactive | inactive | inactive | inactive | inactive | inactive | – | – | inactive | inactive | – | inactive | inactive | inactive | inactive | inactive
10 | COC(=O)c1ccc(O)cc1 | inactive | inactive | inactive | inactive | inactive | inactive | inactive | inactive | inactive | inactive | inactive | inactive | inactive | inactive | inactive | inactive | inactive | – | – | inactive
11 | CC(=O)c1ccc(S(=O)(=O)NC(=O)NC2CCCCC2)cc1 | inactive | inactive | inactive | inactive | inactive | inactive | inactive | inactive | inactive | inactive | inactive | inactive | inactive | inactive | inactive | inactive | inactive | inactive | inactive | inactive
12 | CCCCCCCCCCCCCCCCCC(=O)OCC(O)CO (stereo not drawn) | inactive | inactive | inactive | inactive | inactive | inactive | inactive | inactive | inactive | inactive | inactive | inactive | inactive | inactive | – | inactive | inactive | – | – | –
13 | COc1cc(C=O)ccc1O | inactive | inactive | inactive | inactive | inactive | inactive | inactive | inactive | inactive | inactive | inactive | inactive | inactive | inactive | inactive | inactive | inactive | inactive | inactive | inactive
14 | Cn1cnc2c1c(=O)[nH]c(=O)n2C | inactive | inactive | inactive | inactive | inactive | inactive | inactive | inactive | inactive | inactive | – | – | inactive | inactive | – | – | – | – | – | –
15 | COC(=O)C1CCC(C(=O)OC)CC1 (stereo not drawn) | inactive | inactive | inactive | – | inactive | inactive | inactive | inactive | inactive | inactive | inactive | inactive | inactive | inactive | – | inactive | inactive | – | – | –
